High-throughput results as filed in PubChem BioAssay.
This is a sample that favours compounds with a hit; in the whole collection about 9.9% have one here.
SW480 rerep: induces DNA re-replication in SW480 colon adenocarcinoma cells. 340,000 tested, 1.8% active. SW480 DNA re-replication, Hoechst DNA content imaging, 48 h. Potency, µM (top dose mostly 46.1 µM), usual class: activators; further: nearly all actives have a fitted effect of over 55% in size
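Image-based read-out: total Hoechst fluorescence of nuclei (405 nm excitation, 500-530 nm emission), with hits raising the fraction of high-intensity nuclei. SW480 colon cells incubated 48 hr with compounds at 37 C.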
MCF10A rereplic: induces DNA re-replication in MCF 10a normal breast cells; MCF 10A DNA re-replication, Hoechst nuclear intensity, 48 h; Potency, µM (series often up to 46.1 µM), most hits filed as activators; 350,000 tested, 2.9% active; AID 624296; further: nearly all actives have a fitted effect of over 50% in size
KB-3-1 tox: KB-3-1 parental cell cytotoxicity | AID 1347075 | Potency, µM (highest dose often 46.1 µM), most hits filed as cytotoxic | 400,000 tested, 1.4% active | KB-3-1 viability, CellTiter-Glo ATP luminescence, 72 h; further: nearly all actives have a fitted effect of over 60% in size
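Viability of parental KB-3-1 cells, measured by CellTiter-Glo luminescence, followed a 72 h incubation at 37 °C with pinned compounds in phenol-red-free DMEM containing 10% FBS.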
IL1B secr inh: blocks inflammasome-driven IL-1 beta release | THP-1 LPS/ATP IL-1B secretion, AlphaLISA, 16 h; stronger effect = lower value | activity change, % at 57.5 µM | 360,000 tested, 4.7% active | AID 743279; in the data active means activity change below about -50%; inconclusive means mostly about -30% to -49%
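Secreted IL-1B measured by AlphaLISA bead assay after 16 h compound exposure of THP-1 cells; compounds (final up to 57.5 uM) added 1 h before LPS (250 ng/mL) and ATP (1.25 mM) stimulation; lower signal means less secretion.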
KB-V1 MDR tox: kills drug-selected multidrug resistant KB-V1 cells; KB-V1 MDR cells viability, CellTiter-Glo, 72 h; AID 1347076; 400,000 tested, 3.4% active; Potency, µM (titrated, usually from 46.1 µM), most hits filed as cytotoxic; further: nearly all actives have a fitted effect of over 60% in size
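Luminescent ATP read-out (CellTiter-Glo, 10 min) measures survival of drug-selected KB-V1 MDR cells after 72 h, 37 degrees C compound exposure. Medium: phenol-red-free DMEM, 10% FBS. Values from fitted concentration-response curves.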
Large screens that a line does not name were inactive; ! = repeats disagree. Unless noted, the call rests on the fitted dose curve; in most records, active means well fitted curve in the direction sought with a large enough effect; inconclusive means small, poorly fitted or top-dose-only effect, or another doubt; inactive means no such curve, though single readings can be large; an effect the other way counts as inactive or inconclusive.

CN(CC(=O)Nc1ccc(N2CCOCC2)cc1)C(=O)CCNC(=O)c1ccc(Br)cc1	none
CCC(=O)NC(C)c1cc(Cl)c2cccnc2c1O (stereo not drawn)	SW480 rerep inconclusive, MCF10A rereplic inconclusive, KB-3-1 tox 8.2µM (no result: IL1B secr inh)
Cc1noc(C)c1COc1ccc(C(=O)OCC(=O)Nc2c(C)n(C)n(-c3ccccc3)c2=O)cc1	none
CN(CC(=O)Nc1ccccc1C(=O)NC1CC1)Cc1ccco1	none
CCc1cc(C(=O)N=Nc2c(O)[nH]c3c(Br)cc(Br)cc23)c2ccccc2n1	SW480 rerep inconclusive, MCF10A rereplic inconclusive
COc1ccc(S(=O)(=O)N2CCN(C(=O)c3cc(C)nc4ccccc34)CC2)cc1OC	none
NS(=O)(=O)c1ccc(Nc2nc(-c3ccc(O)cc3O)cs2)cc1	IL1B secr inh -57
O=C(c1cnn2c1NC(c1ccco1)CC2C(F)(F)F)N1CCN(c2cccc(Cl)c2)CC1 (stereo not drawn)	SW480 rerep inconclusive, MCF10A rereplic 7.3µM, KB-3-1 tox inconclusive, KB-V1 MDR tox inconclusive
CCOc1ccc2c(c1)nc(SCC(=O)c1cccs1)n2C	KB-V1 MDR tox inconclusive
CC(C)c1ccccc1-n1c(SCc2cc(=O)oc3ccc4ccccc4c23)nnc1-c1cccnc1	KB-3-1 tox inconclusive, IL1B secr inh -51, KB-V1 MDR tox 21µM (no result: SW480 rerep)
CN(CC(=O)Nc1ccc(OC(F)(F)F)cc1)C(=O)Cc1c(Cl)cccc1Cl	IL1B secr inh -55
CCC(c1ccccc1)C(CC)c1cc(O)c(O)c(O)c1 (stereo not drawn)	SW480 rerep inconclusive, MCF10A rereplic inconclusive, IL1B secr inh -78, KB-V1 MDR tox inconclusive
Cc1cc(C)nc(NC(=O)/C=C/c2ccccc2Cl)c1	IL1B secr inh inconclusive, KB-V1 MDR tox inconclusive
Cc1cc(S(=O)(=O)Nc2c(C)nn(C)c2C)c(Cl)cc1Cl	SW480 rerep inconclusive, KB-3-1 tox inconclusive, KB-V1 MDR tox 18µM (no result: IL1B secr inh)
Cc1[nH]c2ccc(C(=O)OC(C)C(=O)N(C)c3ccccc3)cc2c1C (stereo not drawn)	KB-V1 MDR tox inconclusive
CC(Oc1ccccc1)C(=O)N[C@@H]1C(=O)N2C(C(=O)O)C(C)(C)S[C@H]12 (stereo partly drawn)	none (no result: SW480 rerep, MCF10A rereplic, IL1B secr inh)
CC#CC[N+](C)(C)CCCCCCCC	KB-3-1 tox 18.4µM
COc1cc(NC(=S)NCCc2c[nH]c3ccccc23)c(OC)cc1Cl	IL1B secr inh -66.1, KB-V1 MDR tox inconclusive
COCCNC(=O)c1c(N)n(-c2ccccc2)c2nc3ccccc3nc12	SW480 rerep 21µM, MCF10A rereplic inconclusive, IL1B secr inh inconclusive
O=C(c1ccc([N+](=O)[O-])cc1Cl)N1CCN(c2ccccn2)CC1	SW480 rerep inconclusive
O=[N+]([O-])c1cc(CN2CCCC2)c2cccnc2c1O	KB-3-1 tox inconclusive, KB-V1 MDR tox 5.8µM
O=C(Nc1ccc(Nc2ccccc2)cc1)c1ccco1	MCF10A rereplic inconclusive, IL1B secr inh -100
CC(C)(C)OC(=O)N(Cc1ccccc1)Cc1ccccc1OCc1cccc(NC(=O)C2CC2)c1	SW480 rerep inconclusive, MCF10A rereplic 15µM, KB-V1 MDR tox inconclusive
CCc1ccc(-c2nc(CN3CCCC(C(=O)NCCc4ccc(OC)c(OC)c4)C3)c(C)o2)cc1 (stereo not drawn)	MCF10A rereplic inconclusive, KB-3-1 tox 23.1µM, IL1B secr inh -58.6, KB-V1 MDR tox 2.31µM
CN(C)c1ccc(-c2nn3c(-c4cccnc4)nnc3s2)cc1	KB-V1 MDR tox inconclusive
COc1ccc(NC(=O)CN2CCN(S(=O)(=O)c3ccc(Cl)cc3)CC2)cc1	KB-V1 MDR tox 16µM
CSc1ncccc1C(=O)OCC(=O)Nc1ccc(S(=O)(=O)N2CCCC2)cc1	none
O=C(Nc1ccccc1O)c1c(O)c2c([nH]c1=O)CCCC2	SW480 rerep 16.4µM, MCF10A rereplic 20.6µM, IL1B secr inh -67.6
CCN1/C(=C/C=C/C=C/c2sc3ccccc3[n+]2CC)Sc2ccccc21	SW480 rerep inconclusive, KB-3-1 tox inconclusive, KB-V1 MDR tox inconclusive (no result: IL1B secr inh)
C=CC(C)(C)c1[nH]cnc1/C=C1\NC(=O)C(C(C)C)NC1=O (stereo not drawn)	SW480 rerep inconclusive, MCF10A rereplic inconclusive, KB-3-1 tox 5.8µM
CC(=NCc1ccco1)c1c(C)[nH]n(-c2nc3ccccc3s2)c1=O	KB-3-1 tox inconclusive, KB-V1 MDR tox inconclusive
CC1CCCCN1S(=O)(=O)c1ccc(C(=O)Nc2nnc(-c3ccco3)o2)cc1 (stereo not drawn)	SW480 rerep inconclusive, KB-3-1 tox inconclusive, KB-V1 MDR tox 5.8µM
O=C(c1ccccc1)C(Nc1cccc([N+](=O)[O-])c1)c1ccccc1 (stereo not drawn)	SW480 rerep inconclusive, MCF10A rereplic inconclusive, IL1B secr inh inconclusive
Cc1ccc(OCC(=O)Nc2cccc(S(=O)(=O)N3CCCCC3)c2)c([N+](=O)[O-])n1	none
COc1ccc(CN(C)C(=O)c2ccc(OCC(=O)Nc3cccc(C(F)(F)F)c3)c(OC)c2)c(OC)c1	SW480 rerep inconclusive, MCF10A rereplic inconclusive, KB-3-1 tox inconclusive, IL1B secr inh -76.9, KB-V1 MDR tox inconclusive
COc1cc(OC)cc(C(=O)Nc2ccc(N3CCN(C(=O)c4cccs4)CC3)cc2)c1	SW480 rerep inconclusive, MCF10A rereplic 18µM, KB-3-1 tox 7.3µM, KB-V1 MDR tox 8.2µM
CC(=O)Nc1ccc2nc(CN3CCC(CO)(CCc4ccccc4)CC3)ccc2c1	MCF10A rereplic 18µM
O=C(c1ccc(S(=O)(=O)N2CCCCCC2)cc1)N1CCN(c2ccccc2)CC1	none
CCOc1cc(C(=O)CSc2nnc(CNc3ccc(Cl)cc3)o2)ccc1NC(=O)CC	MCF10A rereplic inconclusive, KB-3-1 tox inconclusive, IL1B secr inh -103, KB-V1 MDR tox 21µM
COc1ccc(C2C3=C(Nc4ncnn42)c2ccccc2CCC3)cc1 (stereo not drawn)	MCF10A rereplic inconclusive
CC1(C(=O)O)CCC2(C)CCC3(C)C(=CC(=O)C4C5(C)CCC(O)C(C)(C)C5CCC43C)C2C1 (stereo not drawn)	MCF10A rereplic 26.6µM (no result: KB-3-1 tox, IL1B secr inh, KB-V1 MDR tox)
COc1ccc(C(C(=O)NC2CCCCC2)N(Cc2cccnc2)C(=O)c2snc(C(N)=O)c2N)cc1 (stereo not drawn)	none
O=C1CCCc2c1cc(C(=O)NCc1ccco1)c(=O)n2-c1ccc(Cl)cc1	KB-3-1 tox inconclusive, KB-V1 MDR tox 16µM
CC(Sc1nc2ccccc2c(=O)n1C)C(=O)N(C)C1CCCCC1 (stereo not drawn)	MCF10A rereplic inconclusive, KB-3-1 tox inconclusive, KB-V1 MDR tox 5.8µM
COC(=O)[C@@]1(Sc2ccccc2)CC(=O)N[C@@H]1c1ccccc1	none (no result: SW480 rerep, MCF10A rereplic)
c1nc(N2CCC(N3CCCC3)CC2)c2cc(-c3ccc4c(c3)OCO4)ccc2n1	none (no result: SW480 rerep, MCF10A rereplic, IL1B secr inh)
COc1ccc(OC)c(C(C)NC(=O)c2ccc(Br)cc2)c1 (stereo not drawn)	KB-V1 MDR tox 16µM
Nn1c(SCc2ccc(F)cc2)nnc1-c1ccncc1	SW480 rerep inconclusive
CN(C)c1ccc(/C=c2/sc3n(c2=O)NC2(c4ccccc4)N(C)C(=O)N(C)C2(c2ccccc2)N=3)cc1 (stereo not drawn)	MCF10A rereplic inconclusive (no result: KB-3-1 tox, IL1B secr inh, KB-V1 MDR tox)
CC(C)(C)S(=O)(=O)c1nc2ccccc2s1	IL1B secr inh inconclusive
COc1ccc(Cl)cc1C(=O)NCCCSc1ccccc1	IL1B secr inh -54
O=C(COc1ccc(S(=O)(=O)N2CCCC2)cc1)Nc1ccc(F)cc1	MCF10A rereplic inconclusive
CN(C)CC[C@@H](c1ccc(Br)cc1)c1ccccn1	none
